From PubChem BioAssay (NCATS) come the findings set out here.

Each structure is given as a SMILES string. Records with an inconclusive call do not appear. Unmarked numbers belong to inactive results. Activity calls are given as the source filed them. Calls come from the whole dose curve; as a rule, active = well fitted curve in the direction sought with a large enough effect; inconclusive = small, poorly fitted or top-dose-only effect, or another doubt; inactive = no such curve, though single readings can be large; an effect the other way counts as inactive or inconclusive.

For assay [1], the target named is ATP-dependent 6-phosphofructokinase (Trypanosoma brucei brucei) (UniProt O15648). Briefly: qHTS Assay to Find Inhibitors of T. brucei phosphofructokinase: hit validation (AID 492961). Note: % is set by controls: 0 for no effect and ±100 for the full control effect. The procedure, abridged: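 Luminescence from ADP-Glo reports ADP generated as T. brucei PFK (1.25 nM) phosphorylates 0.5 mM fructose-6-phosphate using 0.1 mM ATP. Reactions ran 45 min at room temperature, pH 8.0.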
ATP-dependent 6-phosphofructokinase (Trypanosoma brucei brucei), sequence (O15648 whole entry, looked up): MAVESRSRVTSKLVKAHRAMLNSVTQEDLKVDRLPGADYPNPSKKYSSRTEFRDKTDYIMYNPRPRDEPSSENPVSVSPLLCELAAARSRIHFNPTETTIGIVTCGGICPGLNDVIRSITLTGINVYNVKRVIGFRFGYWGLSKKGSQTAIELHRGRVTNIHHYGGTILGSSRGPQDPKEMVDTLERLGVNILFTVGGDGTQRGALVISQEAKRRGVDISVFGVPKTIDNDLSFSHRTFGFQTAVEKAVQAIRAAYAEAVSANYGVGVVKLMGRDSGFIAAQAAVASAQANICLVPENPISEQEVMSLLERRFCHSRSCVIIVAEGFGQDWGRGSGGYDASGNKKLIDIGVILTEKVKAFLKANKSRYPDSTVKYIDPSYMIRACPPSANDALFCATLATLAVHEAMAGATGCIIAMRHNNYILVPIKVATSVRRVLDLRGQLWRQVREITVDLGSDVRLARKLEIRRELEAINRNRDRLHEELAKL
A general note: qHTS replaces the single test concentration by a dilution series.

A short description of assay [2]: qHTS profiling for inhibitors of Plasmodium falciparum proliferation (AID 504749).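 For activity, negative = inhibition: 0% = DMSO vehicle and full inhibition = artemisinin control.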 For all read-outs here: nearly all actives have a fitted effect of over 60% in size. Note: potency is the fitted concentration of half-maximal effect. The note with it: P. falciparum in erythrocytes, SYBR Green DNA, 72 h; for activity, negative = inhibition: at 28.7 µM (top of the series). The procedure, abridged: (§1)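 Each compound contacts P. falciparum-infected red blood cells for 72 h at 37 C; lysis buffer (Tris, EDTA, saponin, Triton X, SYBR Green I) is added and fluorescence measured next morning; values normalized to controls.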

The next assay relates to 3D7. The description is as above. As to conditions: P. falciparum in erythrocytes, SYBR Green DNA, 72 h; series mostly up to 28.7 µM. The essentials:
as §1

The subject of another assay is 7G8. The assay is described as above. As to conditions: P. falciparum in erythrocytes, SYBR Green DNA, 72 h; series mostly up to 28.7 µM. The procedure, abridged: as §1
In a further assay the test system is AS120. The description is as above. As to conditions: P. falciparum in erythrocytes, SYBR Green DNA, 72 h; series mostly up to 28.7 µM. The essentials:
as §1

A further assay deals with ATS189. Described as above. As to conditions: P. falciparum in erythrocytes, SYBR Green DNA, 72 h; series mostly up to 28.7 µM. The procedure, abridged: as §1
Another assay relates to CP185. The assay is described as above. The note with it: P. falciparum in erythrocytes, SYBR Green DNA, 72 h; series mostly up to 28.7 µM. The procedure, abridged:
as §1

The next assay concerns CP191. Described as above. As to conditions: P. falciparum in erythrocytes, SYBR Green DNA, 72 h; series mostly up to 28.7 µM. The essentials: as §1
In the next assay the test system is CP192. Described as above. The note with it: P. falciparum in erythrocytes, SYBR Green DNA, 72 h; series mostly up to 28.7 µM. The essentials:
as §1

In the next assay the test system is CP194. Described as above. The note with it: P. falciparum in erythrocytes, SYBR Green DNA, 72 h; series mostly up to 28.7 µM. The procedure, abridged: as §1
The next assay relates to CP201. The description is as above. As to conditions: P. falciparum in erythrocytes, SYBR Green DNA, 72 h; series mostly up to 28.7 µM. The essentials:
as §1

For a further assay, the system named is CP203. Described as above. The note with it: P. falciparum in erythrocytes, SYBR Green DNA, 72 h; series mostly up to 28.7 µM. The procedure, abridged: as §1
For another assay, the system named is CP247. The assay is described as above. The note with it: P. falciparum in erythrocytes, SYBR Green DNA, 72 h; series mostly up to 28.7 µM. The procedure, abridged:
as §1

A further assay relates to CP286. Described as above. As to conditions: P. falciparum in erythrocytes, SYBR Green DNA, 72 h; series mostly up to 28.7 µM. The procedure, abridged:
as §1

A further assay deals with CP291. The assay is described as above. As to conditions: P. falciparum in erythrocytes, SYBR Green DNA, 72 h; series mostly up to 28.7 µM. The procedure, abridged:
as §1

Another assay concerns CP305. The description is as above. As to conditions: P. falciparum in erythrocytes, SYBR Green DNA, 72 h; series mostly up to 28.7 µM. The procedure, abridged: as §1
The subject of the next assay is HB3. The description is as above. As to conditions: P. falciparum in erythrocytes, SYBR Green DNA, 72 h; series mostly up to 28.7 µM. The essentials: as §1
For another assay, the system named is P94_40. The assay is described as above. As to conditions: P. falciparum in erythrocytes, SYBR Green DNA, 72 h; series mostly up to 28.7 µM. The essentials:
as §1

A further assay deals with PC49. Described as above. As to conditions: P. falciparum in erythrocytes, SYBR Green DNA, 72 h; series mostly up to 28.7 µM. The essentials:
as §1

`CC1(Cn2ccnn2)[C@H](C(=O)O)N2C(=O)C[C@H]2S1(=O)=O` (stereo not given in full): the Potency result (in assay [1]; with 3D7; with 7G8; with AS120; in the assay on ATS189; in the assay on CP185) was “inactive” in each case. Further, the Potency entry in the assay with CP191, with CP192, in the assay with CP194, in the assay with CP201, with CP203 and in the assay with CP247 was “inactive” each time. Also, the Potency result with CP286, with CP291, in the assay on CP305, in the assay on HB3, in the assay on P94_40 and in the assay on PC49 was “inactive” throughout. Also, the results for the activity, negative = inhibition in [2] (parasite line A) and in assay [2] (parasite line B) were 4.59% and 0.438%, respectively.
For `OCCOC[C@H]1O[C@H](OCCO)[C@H](OCCO)[C@@H](OCCO)[C@@H]1OCCO` (tested in a mixture with another compound), the Potency entry (in [1]; in the assay with 3D7; with 7G8; in the assay with AS120; with ATS189; in the assay with CP185) was “inactive” in each case. In addition, the Potency entry in the assay with CP191, with CP192, in the assay with CP194, in the assay on CP201, in the assay on CP203 and with CP247 was “inactive” in each case. The Potency entry with CP286, in the assay on CP291, with CP305, with HB3, in the assay on P94_40 and in the assay with PC49 was “inactive” in each case. Further, the activity, negative = inhibition is 3.32% in assay [2] (parasite line A) and 1.14% in [2] (parasite line B).
`COc1cccc(OC)c1C(=O)NC1C(=O)N2C1SC(C)(C)C2C(=O)O` (stereo not given): the Potency entry (in assay [1]; with 3D7; in the assay on 7G8; with AS120; in the assay on ATS189; in the assay on CP185) was “inactive” throughout. For the same compound, the Potency entry in the assay with CP191, in the assay with CP192, with CP194, in the assay on CP201, with CP203 and in the assay on CP247 was “inactive” each time. Also, the Potency entry in the assay on CP286, in the assay on CP291, in the assay with CP305, with HB3, with P94_40 and with PC49 was “inactive” each time. In addition, the activity, negative = inhibition was 11.2% in assay [2] (parasite line A) and -9.69% in assay [2] (parasite line B).
Consider `C=C[C@H]1CN2CCC1C[C@H]2[C@H](O)c1ccnc2ccc(OC)cc12` (stereo not given in full), for which the Potency result in assay [1] is “inactive”. Also, the Potency in [2] (parasite line A) is 0.141 µM (active); in assay [2] (parasite line B), 0.141 µM (active); in the assay on 3D7 it was 0.178 µM (active); with 7G8, 0.224 µM (active); in the assay with AS120, 1.41 µM (active); in the assay with ATS189, 1.12 µM (active). Further, the Potency was 0.794 µM (active) with CP185; 0.708 µM (active) with CP191; 1.69 µM (active) in the assay with CP192; 1.07 µM (active) in the assay on CP194; 2.13 µM (active) with CP201; 1.69 µM (active) in the assay with CP203. Further, the Potency was 1.26 µM (active) in the assay with CP247; 1 µM (active) in the assay on CP286; 1.2 µM (active) in the assay with CP291; 1.35 µM (active) in the assay with CP305; 0.794 µM (active) with HB3; 1 µM (active) in the assay on P94_40. Moreover, in the assay on PC49, the Potency was 1.26 µM (active).
With `NC[C@@H]1O[C@H](OC2[C@@H](CO)O[C@@H](OC3[C@H](O)[C@H](N)C[C@H](N)[C@H]3OC3O[C@H](CO)[C@@H](O)[C@H](O)[C@@H]3N)[C@H]2O)C(N)[C@H](O)[C@@H]1O` (stereo not given in full), the Potency result (in [1]; with 3D7; in the assay on 7G8; in the assay with AS120; in the assay on ATS189; with CP185) was “inactive” in each case. Besides, the Potency result with CP191, with CP192, with CP194, with CP201, in the assay on CP203 and in the assay with CP247 was “inactive” in each case. Further, the Potency result with CP286, in the assay on CP291, in the assay with CP305, in the assay on HB3, in the assay with P94_40 and in the assay on PC49 was “inactive” throughout. For the same compound, the activity, negative = inhibition is 11.9% in [2] (parasite line A) and 20% in assay [2] (parasite line B).
In the case of `CCCCCCCCCCCC(=O)OCC(O)C1OCC(O)C1O` (stereo not given), the Potency result (in assay [1]; in the assay with 3D7; in the assay on 7G8; in the assay with AS120; with ATS189; in the assay on CP185) was “inactive” each time. In addition, the Potency result in the assay with CP191, in the assay with CP192, with CP194, in the assay on CP201, in the assay on CP203 and in the assay with CP247 was “inactive” throughout. Further, the Potency result with CP286, with CP291, in the assay on CP305, in the assay on HB3, in the assay with P94_40 and in the assay with PC49 was “inactive” each time. Besides, the results for the activity, negative = inhibition in assay [2] (parasite line A) and in assay [2] (parasite line B) were -2.73% and 8.41%, respectively.
